ChEMBL document CHEMBL1157539, “Thousands of chemical starting points for antimalarial lead identification” (Nature, 2010)

These compounds were tested on HepG2 (assay: GSK_TCMDC: Percent inhibition of human HepG2 cell line. Test compounds present at 10uM.).
Format: functional

Row | Structure (SMILES) | Inhibition [%]
1 | Br.N=C(N)c1ccc(C(=O)Nc2cccc(C(=N)N)c2)cc1 | 13
2 | CN(C)c1cc(C(=O)N[C@@H](Cc2ccccc2)[C@H](O)CNC2CCCCC2)cc2[nH]ccc12.O=CO | 10
3 | CC(=O)Nc1nnc(SCc2c(C)cc(C(C)(C)C)cc2C)s1 | 3
4 | O=C(NC1CCN(Cc2ccccc2)CC1)c1ccc(CNC2CCN(Cc3ccccc3)CC2)cc1.O=C(O)C(F)(F)F | 14
5 | COc1cc(NC(=O)/C=C/c2cc(F)cc(F)c2F)cc(OCCN2CCCCC2)c1.O=C(O)C(=O)O | 10
6 | Cc1cc(NCc2ccc(F)cc2)nc2cc(O)ccc12 | 14
7 | Cc1ccc(NC(=O)Nc2cccc(Cl)c2)cc1-c1ccc(C(=O)Nc2ccncc2)cc1 | 67
8 | Cl.N=C(N)c1ccc(NC(=O)Cc2nc3cc(C(=N)N)ccc3[nH]2)cc1 | 4
9 | COc1ccc(S(=O)(=O)NC2CCN(CCNC(=O)Nc3cc(C)nc4ccccc34)C2)cc1 (stereo not given) | 0
10 | O=C(N/N=C/c1nc2ccccc2[nH]1)c1cccc([N+](=O)[O-])c1 | 0
11 | SC(=Nc1ccc(Cl)c(Cl)c1)NN=Cc1ccccn1 | 40
12 | CCc1ccc(NC(=O)c2ccc(CN3CCCN(CCC(C)C)CC3)cc2)cc1.O=C(O)C(F)(F)F | 48
13 | N=C1NC(c2ccccc2)(c2ccccc2)C(=O)N1CC=Cc1ccccc1.O=C(O)C(F)(F)F | 23
14 | O=C(/C=C/c1ccccc1Cl)Nc1ccc(Br)c(OCCN2CCCCC2)c1.O=C(O)C(=O)O | 11
15 | Nc1cccc(CNCc2cccc(-c3ccc(-c4nc5ccccc5[nH]4)cc3)c2)c1.O=C(O)C(F)(F)F | 0
16 | COc1cc(C(=O)Nc2cccc(-c3cn4cccc(C)c4n3)c2)cc(OC)c1OC | 0
17 | CCNc1c2ccc(Cl)cc2nc2ccc(OC)cc12.Cl | 16
18 | O=C(/C=C/c1ccc(Cl)c(Cl)c1)NCCCCCN1CCC(NC(=O)Nc2ccc(OC(F)F)cc2)CC1 | 33
19 | N#Cc1cccc(CN2CCCN(c3ccc(NC(=O)c4cccs4)cc3)CC2)c1.O=C(O)C(F)(F)F | 0
20 | Oc1ccc2ccccc2c1C=NNc1nc(=Nc2ccccc2)nc(N2CCOCC2)[nH]1 | 66

Row | Structure (SMILES) | Inhibition [%]
21 | c1ccc(C2CCC(N3CCC(N4CCN(c5ccccc5)CC4)CC3)CC2)cc1 (stereo not given) | 6
22 | Cl.O=C(NCCCCN1CCC(c2ccc(OC(F)(F)F)cc2)CC1)c1ccc(NC(=O)c2ccc(Cl)cc2)cc1 | 24
23 | Cc1cccc2nc(-c3cccc(-c4cccc(CN5CCC(CO)CC5)c4)c3)[nH]c12.O=C(O)C(F)(F)F | 4
24 | O=C(Nc1cccc(-c2ccc(-c3nc4cc(C(F)(F)F)ccc4[nH]3)cc2)c1)c1c[nH]cn1 | 16
25 | COc1cc(OC)c2c(c1Cl)O[C@]1(C2=O)C(=O)C(Cc2ccccc2)(Cc2ccccc2)C(=O)C[C@H]1C | 0
26 | COc1ccc2nc3cc(Cl)ccc3c(NCCNCC(O)CO)c2n1.Cl (stereo not given) | 12
27 | CCN(CC)CCCC(C)Nc1c2ccccc2nc2c1ccc1ccccc12.Cl (stereo not given) | 18
28 | COc1cc(OC)c(OC)cc1CN1CCC2(CC1)CN(Cc1ccc(Cl)c(Cl)c1)C(=O)O2 | 8
29 | COc1cc2s/c(=N\C(=O)c3cccc([N+](=O)[O-])c3)n(C)c2cc1OC | 5
30 | CS(=O)(=O)N(c1ccccc1)c1cc(C(=O)N[C@@H](Cc2ccccc2)[C@H](O)CNC2CCCCC2)cc(N2CCCC2=O)c1 | 8
31 | Cc1cccc(C)c1OC(=O)CSc1nnc(-c2ccccc2O)o1 | 11
32 | CC(C)c1ccc(NC(=O)c2ccc(NCCCN(C)Cc3ccccc3)c([N+](=O)[O-])c2)cc1 | 21
33 | Cc1ccc(NC(=O)c2ccc(CN3CCCN(CC4CCCCC4)CC3)cc2)cc1F.O=C(O)C(F)(F)F | 51
34 | O=C(Nc1ccc(Cl)cc1)NC1CCN(CCCCCNC(=O)C2CC2c2ccc(Cl)c(Cl)c2)CC1 (stereo not given) | 51
35 | c1ccc2c(CNc3nc(NCC4CCCCC4)nc4[nH]cnc34)cccc2c1 | 0
36 | COc1cc2nc(C)nc(Nc3cccc(Br)c3)c2cc1OC.Cl | 0
37 | CS(=O)(=O)c1ccc(CCNCc2ccc(-c3ccc(CNC4CCN(Cc5ccccc5)CC4)cc3)nc2)cc1.O=C(O)C(F)(F)F | 32
38 | Cl.Clc1ccc(CCNCCCCCCNCCc2ccc3c(c2)OCO3)cc1 | 23
39 | CN(C)CCCNc1ncnc2c1[nH]c1ccc(Br)cc12 | 3
40 | CN(C)CCCNCc1ccc(-c2ccc(CNCCOc3ccccc3)cc2)cc1.O=C(O)C(F)(F)F | 27
